Source: PubChem BioAssay
The source made the active and inactive calls. How the calls were made is not given here.

Each molecule was assayed against Pantothenate synthetase (Mycobacterium tuberculosis (strain ATCC 25618 / H37Rv)) (UniProt P9WIL5) (assay: Coupled enzyme confirmation of inhibitors against recombinant Mtb PanC (AID 375;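 further: 0% = full reaction with vehicle and 100% = no enzyme background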)). Conditions: coupled enzyme assay; at 10 µM, active compounds read high.
Pantothenate synthetase (Mycobacterium tuberculosis (strain ATCC 25618 / H37Rv)), sequence (P9WIL5 whole entry, looked up): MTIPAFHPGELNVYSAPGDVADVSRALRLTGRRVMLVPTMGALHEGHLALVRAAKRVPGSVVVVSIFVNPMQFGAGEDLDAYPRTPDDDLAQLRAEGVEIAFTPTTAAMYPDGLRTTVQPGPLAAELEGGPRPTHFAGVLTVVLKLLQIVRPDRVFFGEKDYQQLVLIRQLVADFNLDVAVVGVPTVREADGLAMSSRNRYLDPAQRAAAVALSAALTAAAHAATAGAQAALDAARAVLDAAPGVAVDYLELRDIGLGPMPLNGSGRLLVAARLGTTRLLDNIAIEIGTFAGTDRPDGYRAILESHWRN
In the case of `CC(C)C[C@H](NC(=O)[C@@H]1O[C@H]1C(=O)O)C(=O)NCCCCN=C(N)N`, the inhibition was 1% (inactive). In the case of `CCn1cc(C(=O)O)c(=O)c2cnc(N3CCNCC3)nc21`, the inhibition was 1% (inactive). With `O=C(CSc1nnc(C2COc3ccccc3O2)o1)N1CCCc2ccccc21` (stereo not given) the inhibition was 0% (inactive). With `Cc1ccc(S(=O)(=O)N(C)CC(=O)NC2CC(C)(C)NC(C)(C)C2)cc1` the inhibition was 0% (inactive). `NC(CO)C(=O)NNCc1ccc(O)c(O)c1O` (stereo not given) was tested, and the inhibition was 0% (inactive). In the case of `CN1CCc2c(sc3c2c(=O)n(-c2ccccc2)c2nnc(SCc4ccc(F)cc4)n32)C1`, the inhibition was 0% (inactive). `Cc1[nH]c(C(=O)N2CCCCC2)c(C)c1C(=O)NC1CCCCC1` was tested, and the inhibition was 4% (inactive). With `Fc1cccc(Nc2ncnc3c2cnn3-c2ccccc2)c1` the inhibition was 2% (inactive). With `C=CCC1(O)C(=O)Nc2ccccc21` (stereo not given) the inhibition was 0% (inactive). With `CCOc1ccc2ccccc2c1/C=N/n1cncn1` the inhibition was 0% (inactive). In the case of `O=C(c1cc2cc(Cl)cc(Cl)c2oc1=O)N1CCOCC1`, the inhibition was 0% (inactive). In the case of `Cc1c(C(=O)OC(C)C)[nH]c2c1C(=O)CCC2`, the inhibition was 0% (inactive). `CN=C(Nc1ccc2c(c1)OCO2)SC1CC(=O)N(c2ccccc2)C1=O` (stereo not given) was tested, and the inhibition was 0% (inactive). For `Cc1cc(C)n(C2=NS(=O)(=O)c3ccccc32)n1`, the inhibition was 1% (inactive). For `O=c1c2c(nc3nc(CCc4ccccc4)[nH]n13)CCC2`, the inhibition was 9% (inactive). For `NS(=O)(=O)c1cc2c(cc1Cl)NC=NS2(=O)=O`, the inhibition was 3% (inactive). In the case of `CCOC(=O)C(C)Sc1nc2c(cnn2-c2ccc(C)cc2)c(=O)[nH]1` (stereo not given), the inhibition was 5% (inactive). `COc1ccc(C(=O)CSc2nnc(-c3ccc(C)cc3)o2)cc1` was tested, and the inhibition was 1% (inactive). `O=C(c1ccc(Br)o1)N(c1ccc(Br)cc1)C1C=CS(=O)(=O)C1` (stereo not given) was tested, and the inhibition was 0% (inactive). `Cc1nc(NC2=NCN(CCCN3CCOCC3)CN2)nc2c(C)cccc12` was tested, and the inhibition was 0% (inactive). In the case of `CC(C)(C)n1nnnc1CN1CCN(C2CCCC2)CC1`, the inhibition was 3% (inactive). In the case of `CCNC(=O)C1CC(=O)N(Cc2ccc3c(c2)OCO3)C(=Nc2ccc(F)cc2)S1` (stereo not given), the inhibition was 0% (inactive). `CC(C)(C)NC(=O)CC(CC(=O)O)c1ccccc1` (stereo not given) was tested, and the inhibition was 0% (inactive). `Clc1cccc(Nc2c3c(nc4ncnn24)CCC3)c1` was tested, and the inhibition was 0% (inactive). For `COc1ccccc1N1CCN(CC(O)c2ccc3cc[nH]c3c2)CC1` (stereo not given), the inhibition was 5% (inactive). For `CC(OC(=O)CNC(=O)C12CC3CC(CC(C3)C1)C2)C(=O)Nc1ccc(N2CCOCC2)cc1` (stereo not given), the inhibition was 0% (inactive). `COCCn1c(-c2ccc(OC)c(OC)c2)nc2ccccc21` was tested, and the inhibition was 0% (inactive). In the case of `Cc1ccc(-c2cc(C(=O)Nc3cc(C)on3)c3ccccc3n2)c(C)c1`, the inhibition was 0% (inactive). For `CC(=O)c1ccccc1Oc1nc(CN2CCOCC2)nc2scc(-c3cccs3)c12`, the inhibition was 3% (inactive). With `CCCC(=O)Nc1cc(C)c(NC(=O)c2ccccn2)cn1` the inhibition was 0% (inactive). `CC1=C(C(=O)OC(C)C)C(c2ccccn2)n2ncnc2N1` (stereo not given) was tested, and the inhibition was 0% (inactive). In the case of `O=C(NCc1cccnc1)c1ccc(=O)oc1`, the inhibition was 3% (inactive). In the case of `CCOC(=O)CSC1=Nc2ccccc2C2=NC(CC(=O)NCc3cccs3)C(=O)N12` (stereo not given), the inhibition was 4% (inactive). In the case of `c1ccc2c(NC3CCCC3)nnc(NC3CCCC3)c2c1`, the inhibition was 0% (inactive). For `O=C(Nc1ccc(Cl)cn1)c1cccnc1`, the inhibition was 0% (inactive). For `COc1ccc(NC(=O)CCc2nc(-c3ccccc3F)no2)cc1`, the inhibition was 0% (inactive). `CN1CCN(S(=O)(=O)c2ccc(Sc3nnc(-c4cccs4)n3-c3ccccc3)nc2)CC1` was tested, and the inhibition was 3% (inactive). In the case of `CC(=O)c1c(C)[nH]c(C(=O)OCc2nnc(-c3ccccc3)o2)c1C`, the inhibition was 0% (inactive). `O=C(CCSc1nc(-c2ccco2)cc(C(F)(F)F)n1)Nc1ccc2c(c1)OCO2` was tested, and the inhibition was 0% (inactive). For `O=C(NCC1CCCO1)c1cc(-c2ccncc2)nc2ccc(S(=O)(=O)N3CCOCC3)cc12` (stereo not given), the inhibition was 0% (inactive).
